Test results reported in ChEMBL document CHEMBL1157539, “Thousands of chemical starting points for antimalarial lead identification” (Nature, 2010).

Tests used:
Assay type in all cases: functional
[1] = system: Plasmodium falciparum; test: GSK_TCMDC: Inhibition of Plasmodium falciparum 3D7 in whole red blood cells, using parasite LDH activity as an index of growth. Test compounds present at 2uM
[2] = system: Plasmodium falciparum; test: GSK_TCMDC: Inhibition of Plasmodium falciparum Dd2 in whole red blood cells, using parasite LDH activity as an index of growth. Test compounds present at 2uM
[3] = system: HepG2; test: GSK_TCMDC: Percent inhibition of human HepG2 cell line. Test compounds present at 10uM.

Structure (SMILES) | Inhibition [1] [%] | Inhibition [2] [%] | Inhibition [3] [%]
Cc1ccc(NC(=O)Nc2ccc(Cl)c(C(F)(F)F)c2)cc1-c1ccc(C(=O)Nc2ccncc2)cc1 | 99 | 99 | 77
Br.CCCC1N=C(N)N=C(N)N1c1ccc(CC)cc1 (stereo not given) | 94 | 4 | 11
Cc1ccc(C(C#N)c2ccc3c(C(F)(F)F)cc(C(F)(F)F)nc3n2)cc1 (stereo not given) | 96 | 36 | 14
COc1ccc(Nc2nccc(NCC(O)c3ccc(C(F)(F)F)cc3)n2)cc1 (stereo not given) | 98 | 54 | 6
O=C(Nc1ccc(OC2CCN(Cc3ccc(F)cc3)C2)c(Cl)c1)c1ccco1.O=C(O)C(F)(F)F (stereo not given) | 96 | 97 | 9
Cl.O=S(=O)(c1cccc(F)c1)c1ccc(Nc2ncnc3cc(Br)sc23)cc1Cl | 86 | 11 | 20
O=C(/C=C/c1ccc(Cl)c(Cl)c1)NCCCCCN1CCN(C(=O)Nc2ccc(C(F)(F)F)cc2)CC1 | 99 | 0 | 26
CC(CN1CCN(C)CC1)C(=O)Nc1ccc(-c2ccc(-c3nc4cc(C(F)(F)F)ccc4[nH]3)cc2)cc1 (stereo not given) | 100 | 100 | 19
COc1ccc(CNCc2ccc(-c3cccc(-c4nc5cccc(C)c5[nH]4)c3)cc2)cc1.O=C(O)C(F)(F)F | 100 | 100 | 69
CN1CCN(Cc2cccc(-c3ccc4c(Nc5cc(O)c(Cl)cc5F)ccnc4c3)c2)CC1 | 100 | 100 | 0
O=C(Nc1cccc(-c2csc(-c3nc4ccccc4[nH]3)c2)c1)c1cccnc1 | 98 | 45 | 18
N#Cc1ccc(-c2ccc(C(=O)NC3CCN(CCN4CCC(c5cn(CCO)c6ccccc56)CC4)CC3)cc2)cc1 | 100 | 79 | 30
O=S(=O)(c1c(Cl)cc(Cl)cc1Cl)N1CCCCC(c2ccc(C(F)(F)F)cc2)=N1 | 98 | 99 | 6
Cc1cc(N2CCCC2)nc(Nc2ccc(NC(=O)CC(C)C)cc2)n1 | 95 | 53 | 37
COc1ccccc1NC(=O)NC1CCN(CCCCCNC(=O)/C=C/c2ccc(Cl)c(Cl)c2)CC1 | 100 | 15 | 4
O=C(/C=C/c1ccc(Cl)c(Cl)c1)NCCCCN1CCCN(C(=O)Nc2cc(Cl)cc(Cl)c2)CC1 | 97 | 1 | 21
CC(C)N1CCN(C(CN2CCN(CCCOc3cccc(-c4ccccc4)c3)CC2)c2ccc(F)cc2)CC1.Cl (stereo not given) | 100 | 99 | 100
Cc1ccc(NC(=O)c2ccc(N3CCN(c4ccncc4)CC3)cc2)cc1F.O=C(O)C(F)(F)F | 100 | 79 | 47
CCc1n[nH]c(C(=O)Nc2cccc(N3CCCC3)c2)c1C | 81 | 52 | 15
O=C(Nc1cccc(N2CCC(NCc3cccnc3)CC2)c1)c1cccc(C(F)(F)F)c1 | 98 | 2 | 26
COc1cc(Nc2nccc(N3CCC(NC(=O)c4cc5ccccc5s4)C3)n2)cc(OC)c1OC (stereo not given) | 96 | 50 | 2
CC(C)CC(=O)N(Cc1ccc(-c2ccc(CNC3Cc4ccccc4C3)cc2)cc1)C1CCNCC1.O=C(O)C(F)(F)F | 85 | 65 | 20
CCCc1cc(N2CCC(N3CCCC3)CC2)nc(Nc2ccc(Cl)cc2)n1 | 96 | 9 | 29
COc1ccc(-c2cc(C(=O)N[C@@H](Cc3ccccc3)C(=O)NCCN3CCCCC3)ccc2O)cc1 | 96 | 0 | 0
CC(=O)Nc1ccc2[nH]cc(C3CCN(CC4CCN(C(=O)/C=C/c5ccc(Cl)c(Cl)c5)CC4)CC3)c2n1 | 100 | 99 | 21
COc1ccc2ncc(F)c(CCN3CCC(NCc4cc(Br)c5c(c4)OCCO5)CC3)c2n1.Cl | 100 | 94 | 26
CCc1nonc1NC(=O)c1oc2c(C)c(C)ccc2c1C | 89 | 64 | 1
Cc1ccccc1CNc1nccc(NCCC(=O)Nc2ccccc2)n1.O=C(O)C(F)(F)F | 90 | 15 | 16
CCNc1cc(C(=O)N[C@@H](Cc2ccccc2)[C@H](O)CNC(C)(C)Cc2cccc(Cl)c2)cc(N2CCCCS2(=O)=O)c1.Cl | 97 | 74 | 17
CNC(=O)c1cnc(Nc2ccc(OCC(O)CN(C)C)cc2)nc1Nc1cccc(Br)c1.O=C(O)C(F)(F)F (stereo not given) | 100 | 100 | 68
